Screening data from PubChem BioAssay.
FBW7 act – human FBW7 E3 ligase activation, primary screen. Q969H0. 0.13% of 650,000 active. AID 1259310. normalized activity (activation), % at 26.1 µM. AlphaScreen FBW7–phospho-cyclin E peptide binding, activator screen; in the data active means normalized activity above about 1.9%;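 further: purified mutant Fbw7 with reduced substrate affinity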
MITF primary – inhibitors of human MITF | AlphaScreen MITF homodimerization, bead proximity signal | inhibition, % at 2.6 µM | O75030 | 0.91% of 650,000 active; in the data active means inhibition above about 50%
TEAD-YAP inh – TEAD-YAP interaction inhibition. AID 1259422. HEK-TIYL cells, TEAD-Gal4/YAP UAS-luciferase luminescence. inhibition, % at 9.12 µM. 1.4% of 640,000 active; in the data active means inhibition above about 32%
GPR151 ag – activators of human GPR151. Q8TDV0. PathHunter beta-arrestin GPR151 cells, luminescence. activation, % at 11.2 µM. 1% of 650,000 active. AID 1508602; in the data active means activation above about 4.9%
Target sequence (Q8TDV0 whole entry, looked up): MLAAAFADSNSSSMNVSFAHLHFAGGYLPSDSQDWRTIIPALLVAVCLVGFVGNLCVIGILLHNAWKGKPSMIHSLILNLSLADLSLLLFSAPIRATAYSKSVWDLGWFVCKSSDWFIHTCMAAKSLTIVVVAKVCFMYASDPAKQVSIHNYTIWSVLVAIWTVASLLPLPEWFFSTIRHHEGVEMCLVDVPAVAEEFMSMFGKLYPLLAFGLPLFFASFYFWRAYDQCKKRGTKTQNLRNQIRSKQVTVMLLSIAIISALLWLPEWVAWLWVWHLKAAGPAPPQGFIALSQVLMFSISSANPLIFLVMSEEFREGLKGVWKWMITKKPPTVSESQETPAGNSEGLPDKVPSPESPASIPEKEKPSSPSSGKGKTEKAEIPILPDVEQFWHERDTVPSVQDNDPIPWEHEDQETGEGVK
MITF confirm – confirmation of human MITF inhibitors | shares compounds with MITF primary | AlphaScreen MITF homodimerization, biotin/His-MITF beads | inhibition, % at 2.6 µM | 16% of 4,700 active | AID 1259372;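 active means inhibition above a cutoff derived from the DMSO control wells, cut at about 28% in these data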;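 further: inhibitors lower the bead chemiluminescence by keeping MITF from dimerizing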
AlphaScreen DR – counter-screen: compounds optically interfering with AlphaScreen. shares compounds with MITF primary. AlphaScreen optical interference counterscreen, cell-free. IC50, µM. 6% of 480 active; call rule not given here
AlphaScreen intf2 – counter-screen: compounds optically interfering with AlphaScreen | AID 1259376 | inhibition, % at 2.6 µM | LysRS AlphaScreen counterscreen, signal interference, triplicate | shares compounds with MITF primary | 7.6% of 4,700 active;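 active means inhibition above a cutoff derived from the DMSO control wells, cut at about 30% in these data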
A number is an active result; n = inactive; x = no result shown. Rows were chosen to be rich in hits. Some 3.4% of all compounds tested hit in one or more screens of this group.

SMILES	FBW7 act	MITF primary	TEAD-YAP inh	GPR151 ag	MITF confirm	AlphaScreen intf2	others
CCCCSC1=C(C#N)C(c2cccc([N+](=O)[O-])c2)C(C(C)=O)=C(C)N1 (centres undefined)	n	63	n	n	n	n
COc1ccc(-c2cc3ccccc3n2CC(O)CNCc2ccco2)cc1 (centres undefined)	n	71.2	n	n	n	n
CN(C)C=Nc1cc2c(cc1[N+](=O)[O-])OCCO2	n	51.0	n	n	n	n
CCC1CCCCN1CCN1C(=O)C2C(C(=O)Nc3cc(C)cc(C)c3)C3C=CC2(O3)C1C(=O)NC1CCCC(C)C1C (centres undefined)	n	n	n	n	x	x
Cn1cccc1CN1CCN(C2CCCC2)CC1	n	70	n	n	n	n
COc1ccc(CCN2COc3c(cc(Cl)c4cccnc34)C2)cc1OC	n	68	39	n	94	100
CC(O)(C#Cc1ccccc1)c1ccc(N2CCOCC2)c(F)c1 (centres undefined)	n	n	n	n	x	x
Nc1nc(Nc2ccc(N3CCOCC3)cc2)cc(Nc2ccncn2)n1	n	n	n	n	x	x
CC(=O)c1ccc(OCCN2CCCCC2)cc1	n	n	n	n	x	x
COc1cc(N2CCOCC2)ccc1Nc1cc(Nc2ccccc2C(=O)N(C)C)c(C(F)(F)F)cn1	n	n	n	n	x	x
Cc1ccc(C(C)C)cc1OCCOCCN1CCNCC1	n	70.6	n	n	n	n
Clc1cc(CNC2CCN(Cc3ccccc3)CC2)cc2c1OCCO2	n	58	n	n	n	n
COc1ccc(CCN(CCC(=O)O)CCC(=O)O)cc1OC	n	57.6	n	n	n	n
c1ccc(-c2ccc(OCCN3CCNCC3)cc2)cc1	n	56	n	n	n	n
Cc1cccc(NC(=O)c2ccc(N3CC4CC(C3)c3cccc(=O)n3C4)c(NC(=O)c3c(F)cccc3F)c2)n1 (centres undefined)	n	n	n	n	x	x
COc1ccc(Cl)cc1-c1nc(C=Nc2ccc(Br)cc2Br)c(O)o1	n	n	n	n	x	x
CCN1C=CC(=C(/C=C2\C=CC=CC2=O)CS(=O)(=O)O)C=C1	n	65	n	n	n	n
CC1CC(C)CN(C(=O)CSc2nc3ccc([N+](=O)[O-])cc3s2)C1 (centres undefined)	n	n	n	n	x	x
O=C(c1ccc(=O)oc1)N1CCc2ccccc21	n	74	n	n	76	n	AlphaScreen DR=n
COc1nc(N(C)C)nc(N(C#N)C(C)C(=O)N(C)C)n1 (centres undefined)	n	n	n	n	x	x
COc1ccc(/C=C/C(=O)Nc2cccc(C(F)(F)F)c2)cc1OC	n	n	n	n	x	x
CC1=NN(c2ccc(C)cc2)C(=O)/C1=C\N(C)C	n	n	n	n	x	x
Cc1cccc(NC(=O)/C(C#N)=C\c2ccc(O)cc2)c1	n	n	n	n	x	x
Cc1ccccc1C(=O)NC(=S)N(CCO)Cc1ccccc1	n	n	n	n	x	x
O=C(O)COc1cc(OCC(=O)O)c2c3c(c(=O)oc2c1)CCC3	n	n	n	n	x	x
SMILES	FBW7 act	MITF primary	TEAD-YAP inh	GPR151 ag	MITF confirm	AlphaScreen intf2	others
N#CCC(=O)N/N=C/c1ccc(OCC(=O)NC2CCCCC2)cc1	n	n	n	n	x	x
CCC(C)c1ccccc1OCCCCN1CCOCC1 (centres undefined)	n	51	n	n	n	n
C/C=C/c1ccc(OCCCCNCCN(C)C)c(OC)c1	n	n	n	n	x	x
CCCCNC(=O)c1ccc(CN(c2ccccc2)S(C)(=O)=O)cc1	n	91.6	n	n	n	n
COc1ccccc1/C=N/NC(=O)C(=O)Nc1ccccc1OC	n	n	n	n	x	x
COc1cccc(CN2CCN(Cc3cc(OC)c(OC)cc3[N+](=O)[O-])CC2)c1	n	76	n	n	n	n
O=C(Nc1ccccc1N1C(=O)C2C3C=CC(C3)C2C1=O)c1ccc(C(F)(F)F)cc1 (centres undefined)	n	n	n	n	x	x
CC(C)n1c(Nc2ccc(N3CCOCC3)cc2)nc2c(Nc3ccc(N4CCOCC4)cc3)ncnc21	n	n	n	n	x	x
CCCc1[nH]nc2c1C(c1ccc(OC)cc1OC)C(C#N)=C(N)O2 (centres undefined)	n	61	n	n	n	n
COCCNC(=O)CNC(=O)c1nn(-c2ccc(OC)c(Cl)c2)c(=O)c2ccccc12	n	n	n	n	x	x
CCC[C@@H]1NC(=O)[C@H]2CN(C(=O)NCc3ccccc3)CCN2C1=O	n	75.0	n	n	71.0	n	AlphaScreen DR=n
Cc1ccc(/C=N/NC(=O)c2ccc(O)cc2O)cc1	n	n	n	n	x	x
CS(=O)(=O)N1CCN(Cc2cccnc2)CC1	n	66.6	n	n	n	n
C[C@H]1C(=O)N2CCN(C(=O)NC3CCCCC3)C[C@@H]2C(=O)N1C	n	78.1	n	n	74.2	n	AlphaScreen DR=n
COc1cccc(NC(=O)c2sc3nc(N)c(C#N)c(-c4ccc(C(C)C)cc4)c3c2N)c1	n	52	n	n	n	n
Fc1ccc(CN2CCN(Cc3cccc(Oc4ccccc4)c3)CC2)cc1	n	68.2	n	n	n	n
O=C(Nc1ccc(N2CCCCC2)cc1)c1ccccc1[N+](=O)[O-]	n	n	n	n	x	x
COc1cccc2c(SCC(=O)N/N=C/c3ccc(O)cc3O)cc(C)nc12	n	n	n	n	x	x
CN1CCN(CC(=O)c2c(-c3ccccc3)n(C)c3ccccc23)CC1	n	57.4	n	n	n	n
Cc1cc(NC(=O)CSc2nc3ccsc3c(=O)n2CCCC(=O)NCc2ccc3c(c2)OCO3)no1	n	n	n	n	x	x
O=C(CSc1nc(NCc2ccco2)c2ccccc2n1)N1CCN(c2ccccc2)CC1	n	52	n	n	n	n
COCCCNC(=O)c1nn(-c2ccc(OC)cc2)c(=O)c2ccccc12	n	n	n	n	x	x
CCn1c(C)[n+](CC)c2ccc(Cl)cc21	n	57	n	n	n	n
CN(C)/C(CN1CCN(C=O)CC1)=C1\N=C(c2ccccc2)OC1=O	n	n	n	n	x	x
COC(=O)c1ccc(NC(=O)C(C)NS(=O)(=O)c2cc(Cl)ccc2Cl)cc1 (centres undefined)	n	n	n	n	x	x
Cc1cc(=O)n(C)c(=O)n1CCCNC(C)c1ccccc1 (centres undefined)	n	84	n	n	n	n
CC1=CC2C(CC1COC(=O)Nc1cccc3ccccc13)C2(C)C (centres undefined)	n	n	n	n	x	x
C=CCn1c(SCC(=O)NCc2ccc3c(c2)OCO3)nc2scc(-c3ccccc3)c2c1=O	n	57	n	n	n	n
CCC(=O)Nc1ccccc1N1CCCC1	n	n	n	n	x	x
CC1CCC(N2CCN(Cc3cccc([N+](=O)[O-])c3)CC2)CC1 (centres undefined)	n	60	n	n	n	n
